In the supplement of paper PMC10981050:
Values joined by “and” are separate entries in the source; they are usually repeats but may differ in a detail not shown here. Equal values may be shown once. Where a name gives a salt, the structure may show the parent alone.

What was measured:
Test in all cases: cell viability relative to vehicle control; higher = less cytotoxic
Conditions in all cases: 10 µM
K562 = system: K562
Method in brief: (§1)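 CRISPR-edited SRSF2 P95 mutant and isogenic wild-type clones of four leukaemia lines were screened against Selleck bioactive, kinase and epigenetic probe libraries, with identity-inconsistent compounds removed. Compounds were acoustically dispensed into 384-well plates at a single 10 µM dose, with 2000 cells in 50 µL medium per well. After 48 h, supernatant was removed and CellTiter-Glo luminescence was read. Viability was expressed as percent of the on-plate DMSO vehicle control, analysed in Genedata Screener.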

MARIMO = system: MARIMO
Method in brief: as §1

MOLM14 = system: MOLM14
Method in brief: as §1

OCI-AML2 = system: OCI-AML2
Method in brief: as §1

| SMILES | cell viability (K562; SRSF2 genotype: SRSF2 P95H/wt) | cell viability (K562; SRSF2 genotype: SRSF2 wt/wt) | cell viability (MARIMO; SRSF2 genotype: SRSF2 P95H/wt) | cell viability (MARIMO; SRSF2 genotype: SRSF2 wt/wt) | cell viability (MOLM14; SRSF2 genotype: SRSF2 P95H/wt) | cell viability (MOLM14; SRSF2 genotype: SRSF2 wt/wt) | cell viability (OCI-AML2; SRSF2 genotype: P95H/wt) | cell viability (OCI-AML2; SRSF2 genotype: wt/wt) |
| --- | --- | --- | --- | --- | --- | --- | --- | --- |
| N#C/C(=C1/SC[C@@H](c2ccc(Cl)cc2Cl)S1)n1ccnc1 [Luliconazole] | 85.6% and 83.3% | 82.6% | 78.9% | 100% | 88.7% | 89.5% | 62.5% | 83.5% |
| O=S(=O)(O)NC1CCCCC1 [Cyclamic acid] | 102% and 96.3% | 97.2% | 100% | 111% | 104% | 104% | 94.5% | 110% |
| Cn1cnc(-c2cc3nccc(Oc4ccc(NC(=S)NC(=O)Cc5ccccc5)cc4F)c3s2)c1 | 80.4% and 84.1% | 71.9% | 87.8% | 105% | 23.3% | 15.3% | 49.2% | 58.8% |
| CCCCCCCCC/C(=C\C1=C(C)C(=O)C(OC)=C(OC)C1=O)C(=O)O | 106% and 100% | 99.4% | 112% | 105% | 94.2% | 102% | 108% | 107% |
| CCOCCn1c(C2CCN(CCc3ccc(C(C)(C)C(=O)O)cc3)CC2)nc2ccccc21 [Bilastine] | 105% and 108% | 113% | 107% | 104% | 107% | 106% | 108% | 96.2% |
| CCOC(=O)C1OC1C(=O)NC(CC(C)C)C(=O)NCCC(C)C (stereo not drawn) | 103% | 97.2% | 96.3% | 101% | 88.7% | 101% | 98.5% | 104% |
| O=C(Nc1ccncc1)c1cc([N+](=O)[O-])ccc1Cl | 102% and 101% | 91.5% | 106% | 102% | 70.5% | 106% | 83.2% | 73.9% |
| O=c1[nH]c(=O)n([C@H]2C[C@H](O)[C@@H](CO)O2)cc1F [Floxuridine] | 54.2% and 46.3% | 30.1% | 86.5% | 96.5% | 48% | 14.9% | 30.9% | 48.8% |
| CCOC(=O)c1ccc(NC2CCCCC2)c(N)c1 [Ferrostatin-1 (Fer-1)] | 98.7% and 94.8% | 88.4% | 90.6% | 106% | 104% | 102% | 94.3% | 90.4% |
| C[C@]12CC[C@@H]3c4ccc(OC(=O)c5ccccc5)cc4CC[C@H]3[C@@H]1CC[C@@H]2O [Estradiol Benzoate] | 62.1% and 62.4% | 77.2% | 54.6% | 35.6% | 82.6% | 76.1% | 58.4% | 46.7% |
| COc1ccc(CNCc2cccc3ccccc23)cc1 | 91.6% and 97% | 95.1% | 88.5% | 97.4% | 97.4% | 101% | 92.4% | 101% |
| CCN1CCN(Cc2ccc(-c3cc4c(N[C@H](C)c5ccccc5)ncnc4[nH]3)cc2)CC1 | 3.36% and 7.86% | 8.31% | 52.9% | 58.4% | 12.6% | 11.8% | 13.8% | 23% |
| Cc1nnsc1C(=O)Nc1ccc(-n2nc(C(F)(F)F)cc2C(F)(F)F)cc1 | 78.2% and 82% | 76.3% | 86.6% | 98.2% | 107% | 99.1% | 76.6% | 89.2% |
| COc1ccc2c(c1)[C@]1(C[C@H]1c1ccc3c(/C=C/c4ccc(CN5C[C@@H](C)O[C@@H](C)C5)cc4)n[nH]c3c1)C(=O)N2 | 13.4% and 27.5% | 17.7% | 30.9% | 29.3% | 14.5% | 10.7% | 11.6% | 20.3% |
| CCOC(=O)C1=C(C)NC(C)=C(C(=O)OC)C1c1cccc(Cl)c1Cl (stereo not drawn) [Felodipine (Plendil)] | 72.9% and 78.2% | 79.9% | 79.2% | 88.8% | 78.4% | 86.3% | 78.9% | 87.1% |
| CC(C)NC(=O)C1CCC(n2c(NC(=O)c3ccc(F)cc3)nc3ccc(CN4CCC(C(C)(C)O)CC4)cc32)CC1 (stereo not drawn) [Belizatinib (TSR-011)] | 59.4% and 65.3% | 56.9% | 41.4% | 45% | 7.89% | 11.3% | 19% | 35.3% |
| COC(=O)CCSCc1ccc(-c2onc(C)c2NC(=O)OC(C)c2ccccc2Cl)cc1 (stereo not drawn) | 94.7% and 94% | 94.3% | 87.3% | 97.7% | 90% | 94.7% | 82.3% | 100% |
| COc1ccc2cc3[n+](cc2c1OC)CCc1cc2c(cc1-3)OCO2 [Berberine chloride] | 66.5% and 69.6% | 65.3% | 67.2% | 66.7% | 70.4% | 81.3% | 48.9% | 53.8% |
| CS(=O)(=O)Nc1ccc([N+](=O)[O-])cc1OC1CCCCC1 | 99.4% and 103% | 97% | 102% | 95.3% | 94.4% | 98.8% | 107% | 101% |
| CCCCCCCCN=c1ccn(CCCCCCCCCCn2ccc(=NCCCCCCCC)cc2)cc1 [Octenidine Dihydrochloride] | 0.46% and 0.39% | 0.55% | 0.32% | 0.34% | 0.3% | 0.33% | 0.29% | 0.41% |
| CC1=CC(=O)CC(C)(C)C1=O [Ketoisophorone] | 98.4% and 92.1% | 100% | 98.3% | 110% | 101% | 105% | 96.1% | 108% |
